In all, about 47,000 compounds went through this assay and about 3,100 (6.6%) were called active. Rule as the data show it: active = inhibition above about 30%; inactive = the rest. What follows is part of a selection rich in actives, with near analogues and random picks from the rest.

Ubiquitin carboxyl-terminal hydrolase 17-like protein 5 (Homo sapiens), sequence (A8MUK1 whole entry, looked up): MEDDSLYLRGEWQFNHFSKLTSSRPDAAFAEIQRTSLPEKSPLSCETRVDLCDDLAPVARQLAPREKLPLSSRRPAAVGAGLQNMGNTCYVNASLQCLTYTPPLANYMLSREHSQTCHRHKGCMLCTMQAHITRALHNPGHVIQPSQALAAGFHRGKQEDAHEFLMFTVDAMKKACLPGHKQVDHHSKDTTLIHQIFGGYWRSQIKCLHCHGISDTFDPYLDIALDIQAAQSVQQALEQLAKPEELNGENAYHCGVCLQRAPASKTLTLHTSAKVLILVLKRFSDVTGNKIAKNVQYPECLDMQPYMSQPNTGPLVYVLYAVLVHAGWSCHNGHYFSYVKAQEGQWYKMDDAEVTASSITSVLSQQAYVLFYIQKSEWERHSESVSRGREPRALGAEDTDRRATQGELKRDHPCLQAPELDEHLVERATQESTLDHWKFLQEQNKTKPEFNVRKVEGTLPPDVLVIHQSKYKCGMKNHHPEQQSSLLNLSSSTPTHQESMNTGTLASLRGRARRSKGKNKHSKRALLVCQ

The assay has as its target Ubiquitin carboxyl-terminal hydrolase 17-like protein 5 (Homo sapiens) (UniProt A8MUK1). Description: blocks human USP17 ubiquitin-rhodamine cleavage (AID 1645855). To be noted: purified USP17, Ub-rhodamine cleavage fluorescence, 3 h; at 50 µM; hits give high values.
As a reminder, the inhibition is the drop in the measured response relative to a control, in per cent. As to `COc1cccc(N2CCN(C(=O)Nc3ccc4c(c3)NC(=O)CO4)CC2)c1`, the inhibition is 45% (active).

Regarding `CC(=O)Nc1ccc(-n2cnc(C(=O)N3CCN(c4ccc(C)cc4)CC3)c2)nc1`, the inhibition was 13.8% (inactive).

As for `O=c1c2ccccc2ncn1Cc1noc(-c2ccccc2F)n1`, the inhibition is -0.0976% (inactive).

Turning to `CC(=O)N1CC2(CCN(C(=O)c3ccncc3)CC2)Nc2ccccc21`, the inhibition is -3.13% (inactive).

As for `O=C(Cc1ccc(Cl)cc1)N1CCC2(CN(Cc3ccc(O)cc3)C2)C1`, the inhibition was -0.288% (inactive).

For `CC(=O)N1CC[C@H]2COC(=O)N(Cc3ccccc3)[C@@H]2C1`, the inhibition was 5.56% (inactive).

Take `Cc1ccc(-c2nc3c4c(C)c(C)n(-c5cccnc5)c4ncn3n2)cc1`: the inhibition is 17% (inactive).

For the molecule `Cc1ccccc1N1C(=O)COc2ccc3ccccc3c2C1C(=O)NC1CCCC1` (stereo not drawn), the inhibition was -5.8% (inactive).

Consider `COC(=O)c1ccc(CN2CCN(c3cnn4cnnc4c3)CC2)cc1`, for which the inhibition was 0.152% (inactive).

Take `Cc1ccc(-c2nc(-c3cccc(-c4ccnn4C)c3)no2)cc1`: the inhibition was 5.04% (inactive).

Turning to `COc1ccc(-c2noc(-c3cc4c(COC(C)=O)cnc(C)c4oc3=O)n2)cc1`, the inhibition is -158% (inactive).

For `COc1cccc(CCNC(=O)Cc2cc(-c3ccc(C)cc3)on2)c1`, the inhibition is -2.69% (inactive).

As to `CC(=O)Nc1ccc(C(=O)CSc2nc3ccc(C)cc3[nH]2)cc1`, the inhibition was 12.1% (inactive).

With `O=C(O)C1CCCN1C(=O)C1CCN(S(=O)(=O)c2ccccc2)CC1` (stereo not drawn), the inhibition was 0.0755% (inactive).

In the case of `O=C(N[C@@H]1C[C@@H](Oc2cccnc2)[C@H](O)[C@H]1N1CCCCC1)c1cnco1`, the inhibition is -6.77% (inactive).

With `Cc1ccc(S(=O)(=O)NC2=NC(c3ccccc3)c3cc(Cl)ccc3N2)cc1` (stereo not drawn), the inhibition was 10.4% (inactive).

With `CC1CCCN(C(=O)c2cc(S(=O)(=O)N3CCCCC3)ccc2Cl)C1` (stereo not drawn), the inhibition is -1.66% (inactive).

Take `O=C(Nc1ccc(Cl)c(S(=O)(=O)N2CCOCC2)c1)c1cc(-c2ccccc2Cl)nc2ccccc12`: the inhibition was -12.8% (inactive).

Consider `O=C(NCCc1ccccc1)c1cc2c(s1)CS(=O)(=O)C2`, for which the inhibition was 6.74% (inactive).

With `COc1cccc(-c2cn3c4c(=O)n(C)c(=O)n(C)c4nc3n2-c2ccc(OC)c(OC)c2)c1`, the inhibition was 20.6% (inactive).

With `Cc1c(-c2nn3c(-c4ccco4)nnc3s2)cccc1[N+](=O)[O-]`, the inhibition was 67.4% (active).

On to `CCc1cc(=O)n(CC(=O)NCc2ccccc2)c(N2CCOCC2)n1`, for which the inhibition was -0.113% (inactive).

Regarding `Cc1ocnc1C(=O)N[C@@H]1C[C@@H](Oc2ccccc2)[C@H](O)[C@H]1N1CCOCC1`, the inhibition is 9.29% (inactive).

As to `CCc1nc2ccc(C(=O)Nc3nc(-c4ccc5c(c4)CCN5C(=O)c4ccc(C)cc4)c(C)s3)cc2nc1CC`, the inhibition was -24.7% (inactive).

For the molecule `CC(CCc1ccccc1)NC(=O)c1cc2cc(Oc3ccccc3)ccc2[nH]1` (stereo not drawn), the inhibition is 32.3% (active).

As for `CC1(C(=O)NC2CCCC2)Cn2c(cc3ccccc32)C(=O)N1c1ccc(F)cc1` (stereo not drawn), the inhibition was 62.5% (active).

Turning to `N#Cc1ccc(OCC(=O)Nc2ccccc2N2CCCCC2)cc1`, the inhibition is 8.45% (inactive).

Consider `COc1ccc(NC(=O)Cc2noc(-c3cccc(OC)c3)n2)cc1`, for which the inhibition was 35.7% (active).

As for `Cc1noc(C2(NC(=O)Cc3ccccc3C)CCCCC2)n1`, the inhibition was -5.54% (inactive).

`Cc1ccc(NS(=O)(=O)c2cc3n(c2)CCCNC3=O)c(F)c1`: the inhibition is -11.3% (inactive).

`CC(C)c1ccc(NC(=O)CCC(=O)N(c2ccccc2)c2ccccc2)cc1`: the inhibition is 6.5% (inactive).

Regarding `CC(C)c1noc(-c2ccc(OCC(=O)Nc3ccccc3Br)cc2)n1`, the inhibition was -2.89% (inactive).

In the case of `CCS(=O)(=O)n1nc(NCc2ccccc2)nc1NCc1ccccc1`, the inhibition was 1.97% (inactive).

As for `O=C(c1cc2ccccc2[nH]1)N1CCCC2(COCCN(c3cccnc3)C2)C1` (stereo not drawn), the inhibition was 16.4% (inactive).

On to `CC(NC(=O)c1ccc2c(c1)OCCO2)c1ccc2c(c1)OCCCO2` (stereo not drawn), for which the inhibition was -21.9% (inactive).

As to `CN1CCc2c(sc3nc(SCCc4ccccc4)n(-c4ccccc4)c(=O)c23)C1`, the inhibition is 41.9% (active).

`O=C1N(c2cccc(F)c2)c2ncccc2S(=O)(=O)N1Cc1ccccc1`: the inhibition was 2.92% (inactive).

As for `Cc1cccc(NC(=O)Cn2c(C)ccc(NC(=O)Nc3cccc(C)c3)c2=O)c1`, the inhibition was 14% (inactive).

Turning to `Cn1nc(C(=O)Nc2ccc(F)cc2)c(=O)c2ccccc21`, the inhibition is 32.8% (active).

Regarding `Cc1ccc(CN2C(=O)CS(=O)(=O)C(C)C2=O)cc1` (stereo not drawn), the inhibition is 0.155% (inactive).

In the case of `Cc1ccc(Cn2cc(-c3noc(-c4ccc[nH]4)n3)nn2)cc1`, the inhibition was 0.022% (inactive).

As to `COc1ccc2ncc(S(=O)(=O)c3ccccc3)c(N3CCOCC3)c2c1`, the inhibition is -6.05% (inactive).

Regarding `O=C(NC1CC1)C1CCN(c2ncccc2-c2nc(-c3ccccc3)no2)CC1`, the inhibition is 17.4% (inactive).

As to `Cc1ccc(N(C)C(=O)CCn2cnc3ccccc3c2=O)cc1`, the inhibition is -3.3% (inactive).

Take `COc1ccc(OCC(=O)Nc2noc(-c3ccccc3)n2)cc1`: the inhibition was 23.8% (inactive).

As for `COC(=O)c1cc2c(ccn2C)n1CC(=O)N1CCN(Cc2ccc3c(c2)OCO3)CC1`, the inhibition was -63.5% (inactive).

Turning to `CCOc1nc(-c2ccc(Cl)cc2Cl)nc2ccccc12`, the inhibition is 9.99% (inactive).

`CCC(C)Cc1ccc2c(c1O)C(=O)OC(CC(\C=C/C=C\C=C\c1coc(CC(O)C(C)C(O)CC)n1)OC)C2` (stereo not drawn): the inhibition was 14.5% (inactive).

Consider `Cc1nn(-c2cccc(F)c2)c2c1c(C)c(CCC(=O)NCc1ccccn1)c(=O)n2C`, for which the inhibition was 32.6% (active).

Regarding `CC(C)(C)c1nn(-c2ccccc2)c2[nH]c(=O)c(CNCCc3ccccc3)cc12`, the inhibition is 31.9% (active).

With `O=C(CN(C(=O)c1ccccc1)C1CCCCC1)Nc1nc(-c2ccccc2)cs1`, the inhibition is 11.1% (inactive).

Take `O=C(NCc1ccccc1)c1nc[nH]c1C(=O)NCc1cccc(C(F)(F)F)c1`: the inhibition was -0.00262% (inactive).

With `O=C(NCC1CC1)c1ccc2c(c1)nc1n2CCN(Cc2ccccn2)C1=O`, the inhibition was -18.5% (inactive).

Regarding `C[C@H](NC(=O)Cc1ccc(Cl)cc1)C(=O)N1CCC2(CC1)NCCc1[nH]cnc12`, the inhibition was 9.11% (inactive).

`O=C(Cn1cnc2ccccc21)N1CCCc2ccccc21`: the inhibition was -1.89% (inactive).

Take `O=C(Cn1cccc(-c2nc(-c3ccccc3)no2)c1=O)Nc1ccccc1F`: the inhibition was 33% (active).

Turning to `CC(=O)c1ccc(N2CCN(C(=O)c3ccc4noc(-c5ccccc5)c4c3)CC2)cc1`, the inhibition is -0.00315% (inactive).

Regarding `Cc1noc(-c2cccn(Cc3cc(F)ccc3F)c2=O)n1`, the inhibition is 5.57% (inactive).

Turning to `COc1ccc(C(=O)NCC(=O)Nc2nc3ccccc3[nH]2)c(C)c1`, the inhibition is 46.9% (active).

With `Cn1nccc1-c1cccc(-c2noc(-c3ccoc3)n2)c1`, the inhibition is -3.53% (inactive).

For `Cc1ccc(Cn2c(C(=O)O)c(CNC(C)CCc3ccccc3)c3ccccc32)cc1` (stereo not drawn), the inhibition was -1.67% (inactive).

For the molecule `C=C(NC(=O)C(=C)NC(=O)c1csc(C2=N[C@@H]3c4csc(n4)[C@H]4NC(=O)c5csc(n5)[C@H]([C@](C)(O)[C@@H](C)O)NC(=O)C5CSC(=N5)/C(=C/C)NC(=O)C([C@@H](C)O)NC(=O)c5csc(n5)[C@]3(CC2)NC(=O)[C@H](C)NC(=O)C(=C)NC(=O)[C@H](C)NC(=O)C([C@@H](C)CC)NC2C=Cc3c(C(C)O)cc(nc3[C@H]2O)C(=O)OC4C)n1)C(N)=O` (stereo partly drawn), the inhibition was 53.2% (active).

Take `C=CCn1c(N2CCC(C(=O)NCC(C)O)CC2)nc2ccccc21` (stereo not drawn): the inhibition was 9.39% (inactive).

Regarding `Cc1cc(NC(=O)COC(=O)c2cccc(C)c2O)ccc1Br`, the inhibition was 37% (active).

In the case of `Cc1ccc(CNC(=O)c2ccc(-c3cccnc3)nc2)cc1`, the inhibition is 9.44% (inactive).

`CCN(CC)c1ccc(NC(=O)Nc2ccc(OCc3ccccc3)cc2)cc1`: the inhibition was 7.88% (inactive).

Regarding `CCn1c(=O)c(CCC(=O)N2CCN(c3ccccc3)CC2)nc2c(C)nn(-c3ccccc3)c21`, the inhibition was 5.12% (inactive).

With `Cc1ccc(C(=O)N2CCCC(c3nnc(-c4ccccc4)o3)C2)cc1F` (stereo not drawn), the inhibition is -2.67% (inactive).

As to `Cc1nn(-c2ccccc2)c2c1c(C)c(CCC(=O)N1CCN(c3ccc(F)cc3)CC1)c(=O)n2C`, the inhibition was 5.08% (inactive).

Take `CC(C)(C)C(=O)OCc1noc(-c2ccccc2)n1`: the inhibition was 16.8% (inactive).

For the molecule `CC(=O)Nc1ccc(S(=O)(=O)NCc2ccc(C(=O)NCc3ccc(C)cc3)cc2)cc1`, the inhibition is 52.9% (active).

In the case of `O=C1CN(C(=O)c2cccc3ccccc23)C(c2ccc(F)cc2)c2cc(Br)ccc2N1` (stereo not drawn), the inhibition is 2.94% (inactive).

In the case of `CN1CC(c2ncn[nH]2)c2cc(C(=O)NCc3cccc(F)c3)ccc21` (stereo not drawn), the inhibition is 8.47% (inactive).

On to `COc1cccc(N2CCN(C(=O)CCC3=NS(=O)(=O)c4ccc(C)cc4N3)CC2)c1`, for which the inhibition was -26.5% (inactive).

Take `O=C(Cn1c(-c2nc(-c3ccc(F)cc3)no2)cccc1=O)N1CCCC1`: the inhibition was 33% (active).

Take `CCN1CCN(c2cc(C)c3cc(NC(=O)c4cccnc4)ccc3n2)CC1`: the inhibition is -9.13% (inactive).

Regarding `COc1ccc(NS(=O)(=O)c2cc(NC(=O)COc3ccccc3F)ccc2OC)cc1`, the inhibition is 6.42% (inactive).

Consider `C[C@H](NC(=O)c1ccc2c(c1)OCO2)c1nc2cc(-c3ccc(F)cc3)ncn2n1`, for which the inhibition is 35% (active).

On to `O=C1NC2(CCN(C(=O)Cc3ccccc3)CC2)Nc2cc(Cl)ccc21`, for which the inhibition is -2.47% (inactive).

On to `Fc1cccc(Nc2nc(-c3ccncc3)nc3c2CCC3)c1`, for which the inhibition was 48.8% (active).

With `COc1cnc(CSc2nccc(C)n2)cc1OCC(=O)Nc1ccc(C)cc1C`, the inhibition is 2.43% (inactive).

For the molecule `COCCCn1c(=O)c2ccccc2n(Cc2nc(-c3ccccc3)no2)c1=O`, the inhibition was -3.49% (inactive).

For `COc1cccc(NC(=O)COC(=O)c2ccc(OC)c(S(=O)(=O)Nc3cc(Cl)c(OC)cc3OC)c2)c1`, the inhibition was 3.55% (inactive).

For `CC(C)C(=O)Oc1cn(CCCN2CCCC2=O)c2nc(C(C)C)n3c4ccccc4nc3c12`, the inhibition is -84.6% (inactive).

With `O=C(c1cc(Cl)ccc1F)N1CCC(c2nc(C3CC3)n[nH]2)CC1`, the inhibition is -2.96% (inactive).

Turning to `Cc1nn(-c2cccc(F)c2)c2c1C(C(=O)c1cc3ccccc3o1)CC(=O)N2` (stereo not drawn), the inhibition was 2.88% (inactive).

As for `Cc1cccc(-c2noc(Cc3nnc(-c4ccccc4)o3)n2)c1`, the inhibition is -20.8% (inactive).

For the molecule `Cc1cc(Nc2ccc(C(=O)NCC(C)C)cc2)n2nc(-c3cccnc3)nc2n1`, the inhibition is -7.54% (inactive).

For the origin of these results see PubChem BioAssay AID1645855 (Buhrlage Lab, Dana-Farber Cancer Institute and Novartis …, 2021).
